CYP2C19 inh: blocks human cytochrome P450 2C19; 96,000 tested, 21% active; CYP2C19 Supersomes, luciferin-H EGE luminescence, 30 min; AID 778; P33261; inhibition, % at 5 µM;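 active = CYP2C19 inhibition above a set limit at 5 µM in the primary screen, cut at about 50% in these data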;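 also: plate controls were negative control wells for no effect and 2.5 mM tranylcypromine positive control for full effect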
CYP2C19 activ: increases human CYP2C19 enzyme activity; P33261; recombinant CYP2C19, luciferin-H EGE luminescence; active compounds read high; 0 = fully inhibited enzyme, 1 = untreated enzyme; activation factor at 5 µM; 96,000 tested, under 10 active; AID 1025;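 active = activation factor of at least 2 at 5 µM in the primary screen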;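 also: 0 = wells with 2.5 mM tranylcypromine and 1 = vehicle-only wells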
Cav3 T inh: inhibitors of human Cav3.2 T-type calcium channel; O95180; Cav3.2-expressing cells, Fluo-4 calcium fluorescence FDSS; active compounds read low; 100,000 tested, 4% active; B-score at 10 µM;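 active = single-dose well whose peak fluorescence ratio is a statistical outlier from its plate by either plate-standardised score or position-corrected B-score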
CYP2C9 activ: CYP2C9 (human) activation. P11712. recombinant CYP2C9, luciferin-H conversion, luminescence; active compounds read high; factor 1 = untreated enzyme, 0 = blocked. activation factor at 5 µM. 96,000 tested, 1.4% active;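 active = activation factor of 2 or more for CYP2C9 at a 5 µM dose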;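 also: 0 = sulfaphenazole-blocked wells and 1 = vehicle-only wells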
CYP2C9 inh: human CYP2C9 inhibition; P11712; CYP2C9 Supersomes, luciferin-H conversion, luminescence; inhibition, % at 5 µM; 96,000 tested, 20% active;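 active = blocking of liver enzyme CYP2C9 beyond about 50% at 5 µM, limit read from the data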
The depositor's hits bear a star; nt = no result shown. Only some compounds are listed: those with a hit (about 27% of all), similar ones and a draw of the others.

SMILES	CYP2C19 inh	CYP2C19 activ	Cav3 T inh	CYP2C9 activ	CYP2C9 inh
Cc1cc(-c2ccco2)n(-c2ccccc2)n1	17.8	0.8	0.319	0.9	6.4
c1ccc(-n2c(-c3ccncc3)nnc2-c2cccs2)cc1	71.0*	0.3	2.15	0.5	54.0*
CC1=C(C#N)CCC(=O)N1Cc1ccc(C)cc1	60.8*	0.4	0.0106	0.8	18.3
COC(=O)C1=C(C)NC(C)=C(C(=O)OC)C1c1ccc(NC(C)=O)cc1	33.0	0.7	0.802	0.5	52.5*
CN(C)S(=O)(=O)c1ccc(S(=O)(=O)N(CC(=O)Nc2ccccc2)CC2CCCO2)cc1 (stereo unspecified)	21.3	0.8	0.404	0.1	90.2*
CSCC[C@@H](C(=O)NCc1cccs1)N1Cc2ccccc2C1=O	59.4*	0.4	1.38	0.6	38.2
C/C(=N/NC(=O)CNc1ccc(C)cc1)c1ccc(Br)s1	-1.3	1	0.0169	1	-0.5
COC(=O)c1[nH]c2ccc(Br)cc2c1NC(=O)CN1CCCc2ccccc21	15.8	0.8	-0.222	0.1	88.1*
CCOc1cccc(NCc2cc3c(C(C)(C)C)nn(-c4ccccc4)c3[nH]c2=O)c1	23.3	0.8	-1.62	0.3	74.7*
O=S(=O)(c1ccc(N2CCOCC2)cc1)N1CCOCC1	-19.0	1.2	0.606	1.3	-31.8
CCOc1ccc(C(=O)Nc2ccccc2N2CCOCC2)cc1	17.7	0.8	-0.383	1	-1.3
O=C(Nn1c(=O)[nH]c2ccsc2c1=O)c1ccccc1	-15.1	1.2	-0.131	1.1	-13.1
COC(=O)c1cc(Br)c(=O)n(CC(C)C)c1	27.0	0.7	-0.157	0.9	6.3
COC(=O)c1oc2ccc(Br)cc2c1NC(=O)CCCN1C(=O)c2ccccc2C1=O	42.7	0.6	-0.31	0.4	64.5*
Cc1ccc(NC(=S)NN2CCOCC2)c(C)c1	24.4	0.8	0.113	1	-1.2
Cn1c(=O)c2[nH]c(CNCc3ccccc3Cl)nc2n(C)c1=O	19.6	0.8	1.38	0.9	5.7
COC(=O)c1ccc(CN(c2ccc(C)cc2)S(=O)(=O)c2ccc3c(c2)OCCO3)o1	59.1*	0.4	0.357	0.3	73.6*
Cc1ccc(NC(=O)CS(=O)CC(=O)NCCCN(C)c2ccccc2)cc1 (stereo unspecified)	60.5*	0.4	-1.64	0.2	84.4*
Clc1cccc(CON/C=N/c2ncnc3sccc23)c1	80.5*	0.2	-2.31	0.5	50.5*
CCN(CC)C(NC(=O)c1ccccc1)C(=O)c1ccccc1 (stereo unspecified)	59.6*	0.4	0.484	0.4	61.9*
CCn1c(SCC(=O)NC2CCCCC2C)nnc1-c1ccc(OC)cc1 (stereo unspecified)	70.7*	0.3	1.95	0.3	67.8*
COc1cc(C(=O)Nc2cccc3cccnc23)cc(OC)c1OC	35.6	0.6	-0.248	0.5	46.0
COc1ccc(N2CS(=O)(=O)/C(=C/N(C)C)C2=O)cc1	-2.1	1	0.472	1	-4.1
N=C1C(c2ccc(Br)cc2)=C(O)C2CCc3ccccc3N12 (stereo unspecified)	50.0*	0.5	0.768	0.7	27.2
CC(C)CNS(=O)(=O)c1ccc(CCC(=O)Nc2ccc3c(c2)OCO3)cc1	4.6	1	0.472	0.6	37.8
SMILES	CYP2C19 inh	CYP2C19 activ	Cav3 T inh	CYP2C9 activ	CYP2C9 inh
CC(=O)c1ccc(OC(C)C)c(CSc2nc(O)cc(=O)[nH]2)c1	-7.8	1.1	nt	0.4	59.4*
CCOC(=O)c1ccc(S(=O)(=O)Nc2ccccc2-c2nnn(CC)n2)cc1	99.3*	0	-1.54	0	95.9*
CN(C)c1ccc(C(=O)NCC2CCCO2)cc1 (stereo unspecified)	nt	nt	0.217	nt	nt
COc1ccc(C(=N/O)/C(=N/O)c2ccc(OC)cc2)cc1	59.6*	0.4	-3.96	0.7	26.7
CC(=O)c1coc2ccc(OCC(=O)O)cc12	nt	nt	0.483	nt	nt
COC(=O)c1ccc(CSc2nc3c(c(=O)n2-c2ccc(C)cc2)SCC3)o1	64.6*	0.4	-0.28	0.1	93.2*
Cc1nc2ncnn2c(C)c1CCC(=O)Nc1csc(N)n1	nt	nt	0.229	nt	nt
COc1ccc(/C=N/NC(=O)c2nc(Cl)c(Cl)c(N)c2Cl)cc1COc1ccc(F)cc1F	46.2	0.5	0.238	0.3	66.9*
Cc1cc2ccccc2c(=O)n1CC(=O)N(C)c1ccc(F)cc1	60.3*	0.4	1.36	0.7	33.5
NCCOc1ccccc1-c1ccccc1	56.6*	0.4	1.69	0.3	65.5*
COc1cccc(N(CC(=O)O)S(=O)(=O)c2ccccc2)c1	-21.0	1.2	-0.0687	1.1	-9.8
CC(C(=O)NCc1cccs1)n1cccc1 (stereo unspecified)	17.5	0.8	0.166	1	0.4
O=C(CSc1nnc(-c2ccco2)n1CC1CCCO1)N1CCCCC1 (stereo unspecified)	52.1*	0.5	0.766	1.3	-25.0
COc1cc(/C=C/C(=O)O)ccc1O	nt	nt	0.597	nt	nt
COc1ccc2c(c1)C1=NN(/C(C)=C\C(C)=O)C(c3ccccc3)C1CC2 (stereo unspecified)	nt	nt	-0.11	nt	nt
COc1cccc(NC(=O)CSC2=C(C#N)C(c3ccco3)C3=C(CCCC3=O)N2)c1 (stereo unspecified)	59.8*	0.4	-0.00336	0.3	66.0*
Cc1nn(Cc2ccccc2Cl)c2sc(C(=O)NCCCn3ccnc3)cc12	89.9*	0.1	0.885	0	99.9*
COC(=O)c1ccc(Oc2ccc(C(C)(C)C)cc2)c([N+](=O)[O-])c1	38.1	0.6	nt	0.4	59.5*
CCOc1ccc2noc3c2c1C(=O)c1ccccc1-3	-8.1	1.1	-5.71*	1	3.0
CCCCCNC(=O)Cc1cc(=O)[nH]c(=O)[nH]1	16.7	0.8	-0.198	1	2.4
COc1ccc(-c2[nH]ncc2-c2ccc3c(c2)OCCO3)c(O)c1	61.3*	0.4	0.361	0.3	66.5*
CCN1CCN(C(=O)CS(=O)(=O)Cc2nc(-c3ccc(C)cc3)oc2C)CC1	3.6	1	1.02	0.8	20.1
CC(C)(C)OC(=O)NNC(=O)c1ccc(Cl)cc1	46.1	0.5	0.845	0.8	24.3
CCN1CCN(C(c2ccccn2)c2c(NC(=O)c3ccccc3)sc(C)c2C)CC1 (stereo unspecified)	-2.3	1	0.132	0.9	8.1
CCc1cccc2c(C#N)cn(CC(=O)NCCOC)c12	32.6	0.7	0.182	1	0.7
COc1ccc(OC)c(N(CC(=O)N2CCC(C)CC2)S(=O)(=O)c2ccc(OC)c(OC)c2)c1	16.0	0.8	-0.692	0.6	39.0
O=C(Nc1nc2ccccc2[nH]1)c1ccc(Cl)c(S(=O)(=O)N2CCCC2)c1	43.2	0.6	-1.26	0.7	33.2

Screening results: PubChem, several laboratories
